HEK cytotox: cytotoxic compounds in HEK 293 cells. 94,000 compounds, 6.6% hits. Potency, µM (titrated, usually from 115 µM), inactives show at the top dose activity change, negative = cytotoxicity, most hits filed as inhibitors. HEK 293 viability, ATP luminescence (CellTiter-Glo), 48-72 h. AID 1345083; note: potency is the fitted concentration of half-maximal effect; % is set by controls: 0 for no effect and ±100 for the full control effect; nearly all actives have a fitted effect of over 60% in size
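Pintool-delivered compounds were incubated with HEK 293 cells (250 cells/well) at 37 degree Celsius for 48 or 72 hr. ATP-dependent luminescence (CellTiter-Glo) then reported remaining viable cells.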
GPT2 inh: inhibitors of human GPT2 alanine aminotransferase. Q8TD30. Recombinant GPT2, coupled pyruvate oxidase/HRP Amplex Red fluorescence. Potency, µM (top dose mostly 57.7 µM), for the others: at the top dose activity change, negative = inhibition, most hits filed as inhibitors. 100,000 compounds, 0.25% hits. AID 1671188; note: potency is the fitted concentration of half-maximal effect; % is set by controls: 0 for no effect and ±100 for the full control effect; nearly all actives have a fitted effect of over 60% in size
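GPT2 10ng/uL, a-KG 250uM, L-Ala 2mM, HEPES pH7.5 + 0.0001% Tween; 30 min RT. Then Amplex mix (PO/HRP/ThPP), 30 min RT dark, fluorescence. AOA 50uM used as positive control.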
3T3 cytotox: kills NIH 3T3 cells; 94,000 compounds, 4.3% hits; Potency, µM (highest dose often 96.7 µM), for inactives: top-dose activity change, negative = cytotoxicity, usual class: inhibitors; AID 1345082; NIH 3T3 viability, CellTiter-Glo ATP luminescence, 48-72 h; note: potency is the fitted concentration of half-maximal effect; % is set by controls: 0 for no effect and ±100 for the full control effect; nearly all actives have a fitted effect of over 55% in size
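NIH 3T3 cells at 400 cells/well received 23 nL of compound by pintool and were incubated 48 or 72 h at 37 °C. Viability was read as ATP-coupled CellTiter-Glo luminescence.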
FLuc inh: Photinus pyralis luciferase inhibition | P08659 | purified P. pyralis luciferase, luminescence, biochemical | Potency, µM (series often up to 115 µM), hits mostly inhibitors | 76,000 compounds, 2.5% hits; note: potency is the fitted concentration of half-maximal effect; % is set by controls: 0 for no effect and ±100 for the full control effect; nearly all actives have a fitted effect of over 65% in size
Target sequence (P08659 whole entry, looked up): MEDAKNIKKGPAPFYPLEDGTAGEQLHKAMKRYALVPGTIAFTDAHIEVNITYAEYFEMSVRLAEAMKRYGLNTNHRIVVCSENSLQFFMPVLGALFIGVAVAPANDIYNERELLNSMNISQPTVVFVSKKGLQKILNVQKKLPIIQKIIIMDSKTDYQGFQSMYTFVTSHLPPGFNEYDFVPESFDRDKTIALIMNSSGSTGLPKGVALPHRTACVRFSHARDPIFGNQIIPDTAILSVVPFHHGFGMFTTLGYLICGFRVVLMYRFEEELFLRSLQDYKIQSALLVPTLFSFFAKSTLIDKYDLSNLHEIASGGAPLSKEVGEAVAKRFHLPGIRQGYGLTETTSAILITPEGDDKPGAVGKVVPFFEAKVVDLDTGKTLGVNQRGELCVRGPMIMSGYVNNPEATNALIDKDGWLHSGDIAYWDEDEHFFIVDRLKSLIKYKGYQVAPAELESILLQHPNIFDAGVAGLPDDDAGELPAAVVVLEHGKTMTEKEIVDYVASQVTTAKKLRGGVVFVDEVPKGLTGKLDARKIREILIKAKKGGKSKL
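Luminescence read by CCD imaging after purified firefly luciferase (10nM final) was added to substrate buffer holding 10uM D-luciferin and 10uM ATP, pH 7.5, pre-dosed with compound.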
hNpr1 antagonist: blocks ANP-stimulated signaling of human Npr1 receptor; AID 1347048; HEK293 hNpr1 GloSensor cGMP, ANP-stimulated luminescence; 76,000 compounds, 1.6% hits; P16066; Potency, µM (titrated, usually from 46.3 µM), without a hit: top-dose activity change, negative = inhibition, most hits filed as inhibitors; calls by dose curve; note: potency is the fitted concentration of half-maximal effect; % is set by controls: 0 for no effect and ±100 for the full control effect; nearly all actives have a fitted effect of over 60% in size
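HEK293 cells stably expressing human Npr1 and cGMP GloSensor pGS-40F, loaded 2 h with 2% GloSensor reagent, given compound 30 min at room temperature. Luminescence read before and 20 min after 0.1 nM hNppA.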
GPT2 conf: human alanine aminotransferase 2 inhibition, confirmatory; GPT2 enzyme, coupled Amplex Red pyruvate fluorescence; 95 compounds, 90% hits; AID 1671187; shares compounds with GPT2 inh; Potency, µM, hits mostly inhibitors
* marks the source's active call; other numbers are inactive results; [ ] = remark or other dose. Most compounds without a hit are left out; they make up all but 10% or so of the library. Unless noted, calls come from the whole dose curve; as a rule, active = well fitted curve in the direction sought with a large enough effect; inconclusive = small, poorly fitted or top-dose-only effect, or another doubt; inactive = no such curve, though single readings can be large; an effect the other way counts as inactive or inconclusive.

How did COc1ccc(CCNC(=O)c2cc(-c3ccccc3OC)c3nncn3n2)cc1 do in these assays?
HEK cytotox: inconclusive; GPT2 inh: -15%; 3T3 cytotox: inconclusive

What do the screens show for `CC#CCn1c(N2CCCC(N)C2)nc2c1c(=O)n(Cc1nc(C)c3ccccc3n1)c(=O)n2C` (configuration not stated)?
GPT2 inh: inactive

What do the screens show for `COCCN1CCNc2cc(Nc3ccc(N4CCOCC4)cc3)ncc2C1`?
HEK cytotox: -27%[172 µM]; GPT2 inh: inconclusive; 3T3 cytotox: inconclusive; FLuc inh: inactive; hNpr1 antagonist: 2%[70.6 µM]; GPT2 conf: 5.6*

What do the screens show for `CC(=O)N1CCN(C(=O)c2nc3sccn3c2-c2ccc(C)cc2)CC1`?
HEK cytotox: -5%; GPT2 inh: 1%; 3T3 cytotox: -13%

Results for Cc1cc2c(N3CCCC3)nc(N3CCCC3)nc2n1C ?
GPT2 inh: inconclusive; GPT2 conf: inconclusive

How did CC(C)CNC(=O)c1cc(N2CCOCC2)cc2c1OCCN2C do in these assays?
GPT2 conf: 2*

Results for O=C(O)[C@H]1O[C@H](Oc2cc3oc(-c4ccccc4)cc(=O)c3c(O)c2O)[C@H](O)[C@@H](O)[C@H]1O ?
GPT2 inh: 3.4µM*; GPT2 conf: 3.1*

Results for Cc1cccc(NC(=O)N2CCC(Cc3nc(-c4ccccc4)n[nH]3)CC2)c1 ?
HEK cytotox: inactive; GPT2 inh: inactive; 3T3 cytotox: -13%; FLuc inh: inactive; hNpr1 antagonist: 1%

Results for CS(=O)(=O)N1CC2(CCN(Cc3ccccn3)C2)Cc2ccccc21 (configuration not stated) ?
HEK cytotox: inactive; GPT2 inh: inactive; 3T3 cytotox: inactive

How did C[S+](=O)([O-])N1Cc2ccccc2CC2(CCCN(CC3CCCC3)C2)C1 (configuration not stated) do in these assays?
HEK cytotox: -7%; GPT2 inh: inconclusive; 3T3 cytotox: inactive

How did CNC(=O)c1cccc(-c2cnc(Nc3ccc(N4CCOCC4)cc3)c3c2CCO3)c1 do in these assays?
HEK cytotox: 79µM*; GPT2 inh: inconclusive; 3T3 cytotox: inconclusive; FLuc inh: 0.63µM*; hNpr1 antagonist: -7%[70.6 µM]; GPT2 conf: 6.3*

What do the screens show for `O=C(NC1CCN(c2ccc3nnc(C4CC4)n3n2)C1)c1ccc(Cl)nc1` (configuration not stated)?
HEK cytotox: 2%; 3T3 cytotox: -24%

How did CCCCn1c(=O)c(C(=O)NC2CCCC2)nc2cccnc21 do in these assays?
HEK cytotox: inconclusive; GPT2 inh: -9%[88.5 µM]; 3T3 cytotox: -37%[138 µM]

What do the screens show for `COc1ccc(CN2CCNc3cnc(Nc4ccccc4)cc3C2)cn1`?
HEK cytotox: inconclusive; GPT2 inh: inconclusive; 3T3 cytotox: inconclusive; FLuc inh: inactive; hNpr1 antagonist: -4%[70.6 µM]; GPT2 conf: 3.1*

What do the screens show for `COc1ccc(Nc2cc3c(cn2)NCCN(Cc2ccccc2)C3)cc1`?
HEK cytotox: 79µM*; GPT2 inh: inconclusive; 3T3 cytotox: inconclusive; FLuc inh: inactive; hNpr1 antagonist: inconclusive; GPT2 conf: 5.6*

Results for Oc1ccccc1CNC1(Cc2cc(-c3ccccc3)on2)COC1 ?
HEK cytotox: -21%[172 µM]; GPT2 inh: inactive; 3T3 cytotox: inconclusive; FLuc inh: inactive; hNpr1 antagonist: -4%[70.6 µM]

How did CNS(=O)(=O)c1ccccc1Nc1nc(Nc2ccc(N3CCN(C)CC3)cc2OC)ncc1Br do in these assays?
GPT2 inh: inconclusive; GPT2 conf: 2.7*

How did c1ccc(Nc2cc3c(cn2)NCCN(Cc2ccsc2)C3)cc1 do in these assays?
HEK cytotox: inconclusive; GPT2 inh: inconclusive; 3T3 cytotox: inconclusive; FLuc inh: inactive; hNpr1 antagonist: -3%[70.6 µM]; GPT2 conf: 2.5*

Results for COc1ccc(NC(=O)c2cc3c(N(C)Cc4ccccc4)nc(C)cn3n2)cc1 ?
HEK cytotox: inconclusive; GPT2 inh: inconclusive; 3T3 cytotox: inconclusive; FLuc inh: inactive; hNpr1 antagonist: 6%

What do the screens show for `CN1CCOc2c(C(=O)N3CC[S+](=O)([O-])CC3)cc(N3CCOCC3)cc21`?
GPT2 conf: 2*

What do the screens show for `CC(C)(C)c1ncc(-c2ccccc2)[nH]1`?
HEK cytotox: -13%[230 µM]; GPT2 inh: -5%[88.5 µM]; 3T3 cytotox: -15%[174 µM]

Results for Cc1cccc(OCCc2noc(C3CCCCN3C(=O)Nc3ccccc3)n2)c1 (configuration not stated) ?
HEK cytotox: inconclusive; GPT2 inh: inactive; 3T3 cytotox: inconclusive

How did C=CC(=O)Nc1cccc(Nc2nc(Nc3ccc(N4CCN(C(C)=O)CC4)cc3OC)ncc2C(F)(F)F)c1 do in these assays?
GPT2 inh: 3.2µM*; GPT2 conf: 2.2*

What do the screens show for `COc1cc(N2CCC(N3CCN(C)CC3)CC2)ccc1Nc1ncc(Cl)c(Nc2ccccc2S(=O)(=O)C(C)C)n1`?
GPT2 inh: 2.2µM*; GPT2 conf: 3.1*

Results for COc1cc(N2CCN(C)CC2)ccc1Nc1nccc(-c2cn(C)c3cnccc23)n1 ?
GPT2 inh: 3.5µM*; GPT2 conf: 2.4*

How did Fc1ccc(-c2ccc3ncc(Nc4ccc5c(c4)OCCO5)n3n2)cc1 do in these assays?
HEK cytotox: inconclusive; GPT2 inh: -15%[88.5 µM]; 3T3 cytotox: inconclusive; FLuc inh: inconclusive; hNpr1 antagonist: 1%[70.6 µM]

Results for COc1cc(N2CCC(N(C)C)CC2)ccc1Nc1ncc(Cl)c(Nc2ccccc2P(C)(C)=O)n1 ?
GPT2 inh: 1.9µM*; GPT2 conf: 2.2*

How did COc1cccc(-c2ccc(C(=O)N3CCC(C(=O)N4CCC(C#N)CC4)CC3)cc2)c1 do in these assays?
HEK cytotox: inconclusive; GPT2 inh: -2%; 3T3 cytotox: inconclusive

How did CN(C)c1ccc2c(c1)CN(C(=O)c1cnccn1)CCO2 do in these assays?
HEK cytotox: -4%; GPT2 inh: inconclusive; 3T3 cytotox: -19%; GPT2 conf: 0.86*

What do the screens show for `O=C(c1cccs1)N1CCOc2ccc(N3CCCC3)cc2C1`?
HEK cytotox: 18µM*; GPT2 inh: 1.3µM*; 3T3 cytotox: inconclusive; GPT2 conf: 1.4*

How did COc1ccc(CN2CCNc3cnc(OCc4cccnc4)cc3C2)cc1 do in these assays?
HEK cytotox: inconclusive; GPT2 inh: inactive; 3T3 cytotox: -23%[138 µM]; FLuc inh: inactive; hNpr1 antagonist: inconclusive
